# Source: PubChem
# Only some compounds are listed: those with a hit (about 2.9% of all), similar ones and a draw of the others.
# ERa SRC1 pot – enhancers of ERα–SRC-1 coactivator binding, primary screen, biochemical, TR-FRET, ERα LBD, low estradiol; coactivator binding (% of control), % at 25.6 µM; TR-FRET ERalpha-LBD/SRC-Cy5 coactivator binding, 2 h; 100 = basal binding, no effect; 86,000 compounds, 1.3% hits; in the data active = activity above about 200%;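 note: binding measured in presence of low estradiol as agonist stimulus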
# Target sequence (P03372 whole entry, looked up, the tested form may be a part): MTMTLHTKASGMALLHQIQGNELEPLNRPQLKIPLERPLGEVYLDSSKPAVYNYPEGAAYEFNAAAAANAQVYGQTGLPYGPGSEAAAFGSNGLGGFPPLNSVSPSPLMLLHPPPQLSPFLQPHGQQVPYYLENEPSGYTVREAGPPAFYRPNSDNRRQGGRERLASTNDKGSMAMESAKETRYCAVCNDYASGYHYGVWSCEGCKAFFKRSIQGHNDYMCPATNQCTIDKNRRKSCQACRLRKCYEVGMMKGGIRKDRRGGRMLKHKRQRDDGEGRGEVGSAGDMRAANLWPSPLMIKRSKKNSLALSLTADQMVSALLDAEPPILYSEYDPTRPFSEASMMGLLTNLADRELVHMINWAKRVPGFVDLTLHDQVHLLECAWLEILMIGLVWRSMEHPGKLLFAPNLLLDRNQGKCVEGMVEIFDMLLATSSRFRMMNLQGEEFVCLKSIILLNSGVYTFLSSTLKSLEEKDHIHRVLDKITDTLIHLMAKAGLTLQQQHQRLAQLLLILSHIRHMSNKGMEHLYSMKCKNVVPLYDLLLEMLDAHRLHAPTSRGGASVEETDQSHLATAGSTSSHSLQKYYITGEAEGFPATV
# MRP reversal – reversal of MRP1-mediated doxorubicin resistance, primary screen, H69AR cells, doxorubicin co-treatment | H69AR cells + 2 uM doxorubicin, CellTiter-Glo, 72 h | differential viability (reversal), % at 10 µM | 85,000 compounds, 0.04% hits;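 active = viability drop by adding the cancer drug above about 55%, with treated viability meeting a 40% cutoff, limit read from the data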;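 note: larger differential means the compound sensitizes cells more to doxorubicin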
# ERb SRC1 inh – inhibitors of ERβ-SRC1 coactivator interaction, primary screen, biochemical, TR-FRET, ERβ LBD, SRC-1 peptide | Estrogen receptor beta (Homo sapiens), Q92731 | TR-FRET ER-beta LBD / SRC1-Cy5 peptide binding; receptor agonist-loaded with 1 µM estradiol | inhibition, % at 25.6 µM | 86,000 compounds, 1.3% hits | AID 633, 2007;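 active = compounds whose percent inhibition of the receptor-coactivator binding signal exceeds about 50% in the single-dose screen, limit read from the data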
# Smad3 inh – Smad3/FoxH1 peptide binding inhibitors, primary screen, biochemical, TR-FRET; inhibition, % at 25 µM; 88,000 compounds, 0.29% hits; TR-FRET Smad3/Dy647-FoxH1 peptide binding, europium anti-His; AID 630, 2007;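 active = compounds that reduce the energy-transfer binding signal between the protein and its labelled peptide by more than half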
# MRP-1 activ – H69AR viability gain despite doxorubicin, primary screen, MRP-1 activator project, H69AR cells, CellTiter-Glo | viability rescue | viability increase, % at 10 µM | 140,000 compounds, 0.61% hits | AID 799, 2007;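 active = viability gain under doxorubicin at or above a set limit, the compound median plus 3 SD, cut at about 4.7% in these data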;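 note: MRP-1 overexpressing cells given doxorubicin 25 µM after compound pretreatment; 18-22 h compound pretreatment then 72 h with doxorubicin before readout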
# ERa SRC1 inh – ERα–SRC-1 coactivator interaction inhibitors, primary screen, biochemical, TR-FRET, ERα LBD, estradiol-bound. Estrogen receptor (Homo sapiens), P03372. TR-FRET ER-alpha LBD / SRC-1 peptide. inhibition, % at 25.6 µM. 86,000 compounds, 1.7% hits. AID 629, 2007; in the data active = inhibition above about 50%
# Numbers stand for hits; . = inactive; / = not tested or not shown; [ ] = remark or other dose.
SMILES,ERa SRC1 pot,MRP reversal,ERb SRC1 inh,Smad3 inh,MRP-1 activ,ERa SRC1 inh
Nc1ccc(C(=O)OCC(=O)N2c3ccccc3Sc3ccccc32)cc1[N+](=O)[O-],/,/,/,/,8.7,/
CC(=O)[C@@H](C)CCO[C@]1(C)OCC[C@@H]1C,/,/,/,.,/,/
CCN(CC)S(=O)(=O)c1cccc(NC(=O)CCSc2ccc(Cl)cc2)c1,/,/,/,/,5.5,/
CN(C)c1ccc(C(=O)Nc2nnc(-c3ccc(Cl)cc3)o2)cc1,.,.,56[fluorescence artefact?],.,.,64[fluorescence artefact?]
COc1cc(/C=c2\sc3nc(-c4ccncc4)nn3c2=O)ccc1OC(C)=O,.,.,.,84[fluorescence artefact?],.,68
COc1ccc(-c2nc3cc(NC(=S)NC(=O)Cc4ccccc4)ccc3o2)cc1,/,/,/,/,.,/
CCOC(=O)c1ccc(NC(=O)C2CCN(C(=O)c3ccc(OC)c(OC)c3)CC2)cc1,.,.,.,.,11,.
O=C(CSc1nc2c(c(=O)n1-c1ccc(Cl)cc1)SCC2)Nc1nccs1,.,.,.,.,.,.
O=C(O)c1c(Cl)c(Cl)c(Cl)c(Cl)c1C(=O)Nc1ccc2cn[nH]c2c1,/,/,/,.,/,/
C[C@]12CC[C@@H]3c4ccc(O)cc4[C@@H](O)C[C@H]3[C@@H]1CC[C@@H]2O,530,.,.,.,.,.
Nc1nc(N)[n+]([O-])c(N)c1NCO,/,/,/,.,/,/
Cc1cc(-c2csc(NC(=O)c3cc4ccccc4o3)n2)c(C)n1C,/,/,/,/,.,/
CCOC(=O)c1cc(C(=O)n2cc(Cl)cn2)nn1C,/,/,/,/,.,/
CCOC(=O)N1c2ccccc2C=CC1OCC (centres undefined),619,.,.,.,.,.
Cc1ccc(C)c(OCC(=O)Nc2nonc2NC(=O)COc2cc(C)ccc2C)c1,.,.,.,.,.,63[fluorescence artefact?]
CC(C)(N=NC(C)(C)C(=N)N)C(=N)N,/,/,/,.,/,/
COc1cccc(C(=O)Nc2cccc(C(=O)N3CCOCC3)c2)c1,.,.,.,.,.,.
Cc1cc(C)n2nc(C(=O)OCC(=O)c3cc(C)n(C)c3C)nc2n1,.,.,51[fluorescence artefact?],.,.,.
O=c1oc2ccccc2c(Nc2ccc3ccccc3c2)c1[N+](=O)[O-],.,.,.,.,.,71[fluorescence artefact?]
COc1ccc(CCC(=O)N2CCCSC2=Nc2ccc(C(C)=O)cc2)cc1,/,/,/,/,.,/
N#Cc1c(NC(=O)CN2CCCCC2)sc2c1CCC2,.,.,.,.,.,.
CCc1ccc(N(C(=O)Cn2nnc(-c3ccccc3)n2)C(C(=O)NC2CCCCC2)c2ccccn2)cc1 (centres undefined),/,/,/,/,.,/
Cc1cccc(C(=O)Nc2cccc(C(=O)N3CCOCC3)c2)c1,239,.,.,.,.,.
O=C(NCCN1CCCCCC1)c1ccc(CS(=O)(=O)c2ccc(Br)cc2)o1,.,.,.,.,.,81[fluorescence artefact?]
O=C1[C@@H]2[C@H](C(=O)N1CN1CCSCC1)[C@H]1[C@@H]3C=C[C@@H]([C@@H]4C(=O)N(CN5CCSCC5)C(=O)[C@@H]34)[C@@H]21,/,/,/,.,/,/
SMILES,ERa SRC1 pot,MRP reversal,ERb SRC1 inh,Smad3 inh,MRP-1 activ,ERa SRC1 inh
O=C(CSc1nnc(Nc2ccccc2F)s1)NCc1ccco1,.,.,69,.,.,81[fluorescence artefact?]
CCOC(=O)c1sc(Nc2nc3cc4c(cc3s2)OCO4)cc1C,/,/,/,/,4.7,/
COc1cc(OC)c(Cl)cc1N,.,.,.,.,.,.
O=C(O)[C@@H](Br)[C@@H](Br)c1ccccc1[N+](=O)[O-],/,/,/,.,/,/
O=c1c2ccccc2sc2nc(C3CCCCC3)n(Cc3ccco3)c(=O)c12,222,.,.,.,.,.
Cc1cc(N2CCOCC2)nc2ccc(Cc3ccc4nc(N5CCOCC5)cc(C)c4c3)cc12,/,/,/,.,/,/
C=CCn1c(SCc2nc3c(c(=O)[nH]c(=O)n3CCCC)n2CCC)nnc1-c1ccccc1,.,.,.,.,.,.
COc1ccc2[nH]c3nc(SCc4nnc(-c5ccccc5)o4)nnc3c2c1,.,.,52[fluorescence artefact?],.,.,85[fluorescence artefact?]
c1ccc(OCc2nnc3sc(C4COc5ccccc5O4)nn23)cc1 (centres undefined),.,.,60,.,.,58
Cc1cc2cc3c(cc2nc1SCC(=O)N1c2ccccc2CC1C)OCO3 (centres undefined),.,.,.,.,.,51[fluorescence artefact?]
N#Cc1c(-c2ccco2)cc(-c2cccnc2)nc1N,.,.,.,.,.,.
Cc1cc2ccc(C)c(C)c2nc1SCC(=O)c1cccs1,/,/,/,/,.,/
Cc1ccc(N2CC(C(N)=O)CC2=O)cc1C (centres undefined),.,.,.,.,.,.
O=C(O)c1[nH]c(=O)[nH]c(=O)c1CN1CCCCC1,/,/,/,.,/,/
O=C(COC(=O)C(O)c1ccccc1)c1ccc2c(c1)OCCO2 (centres undefined),421,.,.,.,.,.
O=[N+]([O-])c1ccc(C2=Nn3c(nnc3-c3ccc(Cl)cc3)SC2)o1,/,/,/,.,/,/
COc1cccc(-n2c(Cc3cc(=O)[nH]c(=O)[nH]3)nnc2SCC(=O)N2CCCCC2)c1,.,.,.,.,.,.
COc1ccc(OC)c(N)c1,.,.,63[fluorescence artefact?],.,.,91[fluorescence artefact?]
Cc1cc(C(=O)OCC(=O)c2ccc(Br)s2)no1,.,.,.,.,.,58
Cc1ccc(N2CC(C(N)=O)CC2=O)cc1 (centres undefined),.,.,.,51,.,.
O=C(NCc1ccccc1)c1ccc2nc(-c3ccco3)c(-c3ccco3)nc2c1,.,.,97[fluorescence artefact?],.,.,93[fluorescence artefact?]
CCOC(=O)Cn1c(=O)oc2cc(S(=O)(=O)Nc3ccc(F)cc3)ccc21,.,.,.,.,.,.
Cc1nnc(NC(=O)c2c(F)cccc2F)s1,.,.,.,.,9.3,.
CCc1ccc2[nH]c(=O)c(CN(Cc3ccc4c(c3)OCO4)C(=O)c3ccco3)cc2c1,.,.,.,.,.,74
Cc1cccc(Nc2nnc(SCC(=O)Nc3cccc(S(=O)(=O)N4CCCCC4)c3)s2)c1,/,/,/,/,.,/
SMILES,ERa SRC1 pot,MRP reversal,ERb SRC1 inh,Smad3 inh,MRP-1 activ,ERa SRC1 inh
O=C(NCSc1ccnc(SCNC(=O)c2ccccc2)n1)c1ccccc1,252,.,.,.,.,.
Cc1cccc(NC(=O)CCSc2nnc(Cc3ccccc3)o2)c1,/,/,/,/,.,/
CCCCCNC(=O)c1ccccc1SC,.,.,.,.,.,.
COc1cccc2c1[C@H](CO)N1[C@H](C#N)[C@H]3C[C@@H](C(=O)O)[C@@H]([C@@H]1C2)N3C,/,/,/,.,/,/
O=C1CCNc2ccc(-c3ccccc3)cc21,/,/,/,/,.,/
CC1=CC2(O)OCCN(CCO)C2=CC1=O (centres undefined),.,.,86[fluorescence artefact?],.,.,78[fluorescence artefact?]
COc1cc(C2C(C#N)=C(N)Oc3cc(C)oc(=O)c32)cc2c1OCO2 (centres undefined),.,.,62,.,.,70
Cc1nnc(NC(=O)CC(NC(=O)C(F)(F)F)c2ccccc2)s1 (centres undefined),/,/,/,/,.,/
COc1ccccc1OCC(=O)Nc1nonc1NC(=O)COc1ccccc1OC,/,/,/,/,.,/
